Inconclusive results are not listed. Active and inactive are the calls of the source. Unless noted, the call rests on the fitted dose curve; in most records, active means well fitted curve in either direction with a large enough effect (not every such curve was filed as active); inconclusive means small, poorly fitted or top-dose-only effect, or another doubt; inactive means flat fitted curve, though single readings scatter.
How the values were obtained:
[1] = target: Lysosomal acid glucosylceramidase (Homo sapiens) (UniProt P04062); assay: Glucocerebrosidase-p2 (AID 348; in the data active means potency below about 10 µM; further: potency means the concentration at half of the fitted maximal effect); conditions: purified GBA, blue fluorogenic substrate, 40 min
Sequence of Lysosomal acid glucosylceramidase (Homo sapiens) (P04062 whole entry, looked up): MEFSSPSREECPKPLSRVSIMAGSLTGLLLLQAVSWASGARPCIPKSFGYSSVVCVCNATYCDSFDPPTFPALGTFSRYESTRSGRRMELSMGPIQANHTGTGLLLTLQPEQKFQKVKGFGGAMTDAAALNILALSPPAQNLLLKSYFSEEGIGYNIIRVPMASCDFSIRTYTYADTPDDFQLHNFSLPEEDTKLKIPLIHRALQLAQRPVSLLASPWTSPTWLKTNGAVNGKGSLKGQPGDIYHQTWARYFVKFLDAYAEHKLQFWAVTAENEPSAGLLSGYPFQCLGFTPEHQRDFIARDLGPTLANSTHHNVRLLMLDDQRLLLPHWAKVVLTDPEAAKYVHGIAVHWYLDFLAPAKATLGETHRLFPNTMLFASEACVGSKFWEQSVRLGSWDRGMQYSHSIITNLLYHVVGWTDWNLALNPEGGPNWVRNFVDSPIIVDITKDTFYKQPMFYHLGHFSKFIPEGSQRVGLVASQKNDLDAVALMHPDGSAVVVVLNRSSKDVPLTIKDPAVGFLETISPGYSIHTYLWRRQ
Outline: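 Normal human glucocerebrosidase (0.2 nM) with blue fluorogenic substrate (80 uM final) in citrate/phosphate pH 5.9 with 10mM sodium taurocholate, 0.01% tween-20; 40 min RT, NaOH/glycine stop; fluorescence Ex 365/Em 440; AC50 from a titration from 0.6 nM upwards.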

[2] = AP1 Signaling Pathway (AID 357); conditions: ME-180 AP-1-bla reporter, EGF-induced, beta-lactamase ratio, 5 h; at 7.69 µM (top of the series) unless noted;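 further: ME-180 reporter cells stimulated with EGF at its EC50 level; on the % scale 0 is the no-effect control and ±100 the full control effect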
Outline: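 Read-out was the 460nm/530nm emission ratio (excitation 405nm) after CCF4 loading for 2.5 hours at room temperature. Cells carried an AP-1-driven beta-lactamase reporter, were stimulated with EC50 EGF plus compound for 5 hours, and AC50 values came from titrations.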

[3] = target: Cytochrome P450 1A2 (Homo sapiens) (UniProt P05177); assay: p450-cyp1a2 (AID 410; calls by dose curve; further: potency means the concentration at half of the fitted maximal effect;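 on activity change, negative = inhibition: -100% = full effect of reference inhibitor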); conditions: recombinant CYP1A2, luciferin-ME demethylation, luminescence; series mostly up to 11.4 µM
Sequence of Cytochrome P450 1A2 (Homo sapiens) (P05177 whole entry, looked up): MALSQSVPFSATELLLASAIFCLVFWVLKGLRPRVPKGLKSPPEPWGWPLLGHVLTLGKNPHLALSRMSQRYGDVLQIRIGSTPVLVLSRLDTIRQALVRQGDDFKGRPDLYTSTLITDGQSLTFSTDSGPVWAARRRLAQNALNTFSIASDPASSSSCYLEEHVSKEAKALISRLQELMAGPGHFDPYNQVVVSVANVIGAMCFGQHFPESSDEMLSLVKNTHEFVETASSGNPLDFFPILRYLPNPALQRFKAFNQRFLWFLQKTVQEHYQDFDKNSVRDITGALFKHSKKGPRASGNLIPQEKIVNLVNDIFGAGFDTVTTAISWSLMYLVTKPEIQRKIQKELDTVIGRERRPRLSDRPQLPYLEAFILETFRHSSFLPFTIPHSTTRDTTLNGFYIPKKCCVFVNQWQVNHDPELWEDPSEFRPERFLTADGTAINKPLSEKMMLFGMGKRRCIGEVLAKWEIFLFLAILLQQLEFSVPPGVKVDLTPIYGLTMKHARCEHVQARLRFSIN
Outline: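 Luminescent demethylation readout: Luciferin-ME (100uM, equal to Km) turned over by 20nM CYP1A2 for 60 min at room temperature after NADPH regeneration addition, following 10 min compound preincubation. Normalization used 57 uM furafylline as full inhibition.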

[4] = NFAT Signaling Pathway (AID 444); conditions: Jurkat NFAT-bla M1, carbachol, beta-lactamase ratio, 5 h; at 7.69 µM (top of the series) unless noted;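 further: carbachol stimulus at about its EC50 of 1 µM final; on the % scale 0 is the no-effect control and ±100 the full control effect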
Outline: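 Read-out: CCF4 FRET ratio (460 nm/530 nm) after 1 h RT dye loading, used for %activity and AC50 from titration series. Cells: Jurkat NFAT-β-lactamase/M1 line, treated with compound plus 1 uM carbachol for 5 h, 37 °C.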

[5] = target: Glucocorticoid receptor (Homo sapiens) (UniProt P04150); assay: GR-GFP Redistribution (AID 450;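 active means compounds whose dose series gives a full or clear partial fitted curve of increased nuclear translocation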; further: potency means the concentration at half of the fitted maximal effect); conditions: U2OS GR-GFP nuclear translocation, laser cytometry, 2 h
Sequence of Glucocorticoid receptor (Homo sapiens) (P04150 whole entry, looked up, the tested form may be a part): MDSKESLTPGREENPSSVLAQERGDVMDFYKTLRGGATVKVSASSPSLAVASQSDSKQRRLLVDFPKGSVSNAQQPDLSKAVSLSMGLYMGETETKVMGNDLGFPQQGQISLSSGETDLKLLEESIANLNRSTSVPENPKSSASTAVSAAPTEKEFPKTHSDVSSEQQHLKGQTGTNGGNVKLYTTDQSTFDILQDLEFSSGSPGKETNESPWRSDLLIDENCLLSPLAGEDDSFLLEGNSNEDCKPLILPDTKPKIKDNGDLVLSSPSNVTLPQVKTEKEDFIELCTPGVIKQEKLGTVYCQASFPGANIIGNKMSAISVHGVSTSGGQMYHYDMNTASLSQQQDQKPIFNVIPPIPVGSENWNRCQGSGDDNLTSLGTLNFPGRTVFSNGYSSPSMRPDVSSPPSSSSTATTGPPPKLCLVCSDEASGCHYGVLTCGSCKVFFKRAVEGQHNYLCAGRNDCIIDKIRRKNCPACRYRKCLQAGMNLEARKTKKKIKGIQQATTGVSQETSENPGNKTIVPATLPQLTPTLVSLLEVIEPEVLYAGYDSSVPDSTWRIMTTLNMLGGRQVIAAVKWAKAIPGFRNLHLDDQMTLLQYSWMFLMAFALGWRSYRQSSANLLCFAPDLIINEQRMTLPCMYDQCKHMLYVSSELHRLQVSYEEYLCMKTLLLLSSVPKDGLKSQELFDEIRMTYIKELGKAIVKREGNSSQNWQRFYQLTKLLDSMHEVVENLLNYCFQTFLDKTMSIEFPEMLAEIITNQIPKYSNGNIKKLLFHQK

[6] = target: Glucocorticoid receptor (Homo sapiens) (UniProt P04150); assay: GR-EFC Redistribution (AID 451; calls by dose curve; further: potency means the concentration at half of the fitted maximal effect); conditions: CHO-K1 GR-EFC translocation, beta-gal luminescence, 2 h
Outline: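 Translocation of GR-ED fusion to nuclear EA restores b-gal, read by luminescence after 1 h room-temperature detection. Engineered CHO-K1 biosensor cells, 1,000/well, exposed 2 h at 37 C to titrations up to 46 uM final.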

[7] = target: Mitogen-activated protein kinase 10 (Mus musculus) (UniProt Q61831); assay: JNK3 AlphaScreen Assay (AID 530); conditions: JNK3 lysate, c-Jun phosphorylation; series mostly up to 11.4 µM;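 further: kinase came from lysate of stimulated human HepG2 cells; signal reports phosphorylation of biotinylated GST-cJun 1-79 at Ser73 with 10 µM ATP; on the % scale 0 is the no-effect control and ±100 the full control effect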
Outline: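 qHTS titrations with 15 min compound pre-incubation before adding ATP (10 uM final). Read-out: AlphaScreen of Ser73-phosphorylated biotin-GST-cJun using HepG2 lysate JNK3 activated by IL-1β and TNFα.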

[8] = target: 3',5'-cyclic-AMP phosphodiesterase 4B (Homo sapiens) (UniProt Q07343); assay: qHTS Assay for Inhibitors of PDE-IV (AID 607; active means well fitted activation curve with a large enough effect in the main read-out, with a control signal flat, not every such curve was filed as active; further: % of control where 0% means no effect); conditions: HEK293 ACTOne CNG channel cells, membrane potential fluorescence; series mostly up to 22.9 µM
Sequence of 3',5'-cyclic-AMP phosphodiesterase 4B (Homo sapiens) (Q07343 whole entry, looked up): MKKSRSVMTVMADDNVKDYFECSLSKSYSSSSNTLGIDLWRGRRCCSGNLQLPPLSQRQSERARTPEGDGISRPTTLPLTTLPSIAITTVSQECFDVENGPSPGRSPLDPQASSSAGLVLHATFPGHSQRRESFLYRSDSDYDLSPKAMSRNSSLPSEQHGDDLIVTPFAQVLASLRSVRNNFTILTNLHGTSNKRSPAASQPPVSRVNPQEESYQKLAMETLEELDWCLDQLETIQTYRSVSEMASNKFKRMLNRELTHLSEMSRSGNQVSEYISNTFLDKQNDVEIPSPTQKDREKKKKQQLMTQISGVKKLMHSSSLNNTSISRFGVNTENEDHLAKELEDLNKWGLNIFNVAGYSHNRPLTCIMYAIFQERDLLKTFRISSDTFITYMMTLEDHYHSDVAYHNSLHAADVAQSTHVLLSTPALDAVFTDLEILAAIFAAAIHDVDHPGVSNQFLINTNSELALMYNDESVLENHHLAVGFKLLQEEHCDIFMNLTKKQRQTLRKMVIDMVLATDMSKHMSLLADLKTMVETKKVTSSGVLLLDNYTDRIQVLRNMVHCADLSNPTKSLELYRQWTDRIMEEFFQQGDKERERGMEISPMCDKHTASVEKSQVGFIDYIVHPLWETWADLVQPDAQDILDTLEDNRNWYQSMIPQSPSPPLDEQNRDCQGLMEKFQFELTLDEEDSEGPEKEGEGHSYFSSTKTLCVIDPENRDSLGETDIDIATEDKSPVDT
Outline: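 Live HEK293 cells with a modified cyclic nucleotide-gated (CNG) channel report intracellular cAMP via membrane-potential dye fluorescence (ex 535/em 590 nm). Endogenous PDE-IV was targeted. Compounds were tested at up to 22.9 uM final; RO 20-1724 100 uM served as control.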

[9] = target: Cytochrome P450 3A4 (Homo sapiens) (UniProt P08684); assay: qHTS Assay for Activators of Cytochrome P450 3A4 (AID 885; active means well fitted curve in the direction sought with a large enough effect; an effect the other way counts as inactive or inconclusive; further: nearly all actives have a fitted effect of over 65% in size); conditions: recombinant CYP3A4, Luciferin-PPXE luminescence, 60 min; series mostly up to 11.4 µM
Sequence of Cytochrome P450 3A4 (Homo sapiens) (P08684 whole entry, looked up): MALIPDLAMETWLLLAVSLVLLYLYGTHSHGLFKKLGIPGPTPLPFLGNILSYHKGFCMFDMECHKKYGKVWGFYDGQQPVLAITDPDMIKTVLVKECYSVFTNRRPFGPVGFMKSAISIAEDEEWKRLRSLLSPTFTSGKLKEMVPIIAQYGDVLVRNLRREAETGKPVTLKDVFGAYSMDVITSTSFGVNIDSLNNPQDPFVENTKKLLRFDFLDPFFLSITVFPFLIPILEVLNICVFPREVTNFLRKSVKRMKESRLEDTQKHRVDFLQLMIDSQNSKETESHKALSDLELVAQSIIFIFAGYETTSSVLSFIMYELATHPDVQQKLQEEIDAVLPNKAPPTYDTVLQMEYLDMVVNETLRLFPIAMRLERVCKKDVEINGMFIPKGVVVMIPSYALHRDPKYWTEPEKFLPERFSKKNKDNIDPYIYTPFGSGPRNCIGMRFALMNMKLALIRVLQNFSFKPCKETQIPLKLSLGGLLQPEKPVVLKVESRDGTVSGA
Outline: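 Using 20nM recombinant human CYP3A4 in potassium phosphate (200mM), substrate Luciferin-PPXE at 25uM, luminescent luciferin detection followed a 60-min RT NADPH reaction; data scaled to 57 uM ketoconazole.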

[10] = target: Cytochrome P450 2C19 (Homo sapiens) (UniProt P33261); assay: qHTS Assay for Inhibitors and Substrates of Cytochrome P450 2C19 (AID 899; active means well fitted curve in the direction sought with a large enough effect; an effect the other way counts as inactive or inconclusive; further: nearly all actives have a fitted effect of over 60% in size; further: potency means the concentration at half of the fitted maximal effect); conditions: recombinant CYP2C19, luciferin-H EGE luminescence; series mostly up to 11.4 µM
Sequence of Cytochrome P450 2C19 (Homo sapiens) (P33261 whole entry, looked up): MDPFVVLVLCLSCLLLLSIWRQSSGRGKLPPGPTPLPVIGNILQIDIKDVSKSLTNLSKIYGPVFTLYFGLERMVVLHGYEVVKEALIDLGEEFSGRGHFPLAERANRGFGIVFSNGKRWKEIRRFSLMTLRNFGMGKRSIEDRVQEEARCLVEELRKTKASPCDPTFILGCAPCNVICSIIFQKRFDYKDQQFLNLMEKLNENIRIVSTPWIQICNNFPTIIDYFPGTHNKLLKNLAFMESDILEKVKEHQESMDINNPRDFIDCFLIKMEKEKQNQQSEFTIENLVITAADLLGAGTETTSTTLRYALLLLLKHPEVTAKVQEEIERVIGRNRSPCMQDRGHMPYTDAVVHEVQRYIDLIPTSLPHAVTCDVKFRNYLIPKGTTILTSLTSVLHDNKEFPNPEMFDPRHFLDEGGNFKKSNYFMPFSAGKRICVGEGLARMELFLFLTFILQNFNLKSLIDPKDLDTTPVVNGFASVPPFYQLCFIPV
Outline: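 Luminescence readout of luciferin formed from 10uM Luciferin-H EGE (KM level) by 5 nM CYP2C19 in 50mM KPO4. 60 min NADPH-driven reaction at 37C after 10 min compound preincubation; data scaled to 57uM ketoconazole inhibition.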

[11] = Stat Signaling Pathway (AID 446); conditions: ME-180 (cervical carcinoma) SIE beta-lactamase reporter, IL-6 stimulated, 5 h; at 7.69 µM (top of the series) unless noted;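 further: ME-180 cervical cancer cells given 40 pM IL-6 alongside compound; SIE-controlled beta-lactamase reporter measured as 460/530 nm FRET emission ratio; on the % scale 0 is the no-effect control and ±100 the full control effect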
Outline: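 Overnight-plated ME-180 cells bearing a STAT Inducible Element beta-lactamase reporter; 5 h co-exposure to compound and 40 pM IL-6; values normalized to 300 pM IL-6 and 125 nM JAK inhibitor controls.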

[12] = target: Cytochrome P450 2C9 (Homo sapiens) (UniProt P11712); assay: qHTS Assay for Inhibitors and Substrates of Cytochrome P450 2C9 (AID 883; active means well fitted curve in the direction sought with a large enough effect; an effect the other way counts as inactive or inconclusive; further: nearly all actives have a fitted effect of over 60% in size; further: potency means the concentration at half of the fitted maximal effect); conditions: recombinant CYP2C9, luciferin-H luminescence, 60 min; series mostly up to 11.4 µM
Sequence of Cytochrome P450 2C9 (Homo sapiens) (P11712 whole entry, looked up): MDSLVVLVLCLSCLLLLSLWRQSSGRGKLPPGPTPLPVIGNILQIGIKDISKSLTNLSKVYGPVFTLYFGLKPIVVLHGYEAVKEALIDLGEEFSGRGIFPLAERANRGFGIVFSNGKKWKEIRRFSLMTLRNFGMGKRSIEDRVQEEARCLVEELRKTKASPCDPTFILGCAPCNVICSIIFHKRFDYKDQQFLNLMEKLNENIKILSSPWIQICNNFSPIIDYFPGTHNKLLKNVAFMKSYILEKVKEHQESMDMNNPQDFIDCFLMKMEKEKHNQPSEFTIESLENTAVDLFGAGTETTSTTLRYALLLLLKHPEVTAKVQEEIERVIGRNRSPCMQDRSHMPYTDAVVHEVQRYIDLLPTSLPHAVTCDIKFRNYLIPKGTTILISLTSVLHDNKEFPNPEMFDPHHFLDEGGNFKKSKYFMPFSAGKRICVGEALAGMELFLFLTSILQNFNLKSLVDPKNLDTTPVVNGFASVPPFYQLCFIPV
Outline: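 Luminescent read-out of deoxyluciferin hydroxylation, normalized to 57uM sulphaphenazole (AC100). Reaction: 10nM enzyme, 100uM Luciferin-H (equal to KM), 25mM KPO4, 10 min compound preincubation, then 60 min with NADPH regeneration, both at 37C.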

[13] = target: Cytochrome P450 2D6 (Homo sapiens) (UniProt P10635); assay: qHTS Assay for Inhibitors and Substrates of Cytochrome P450 2D6 (AID 891; active means well fitted curve in the direction sought with a large enough effect; an effect the other way counts as inactive or inconclusive; further: nearly all actives have a fitted effect of over 60% in size; further: potency means the concentration at half of the fitted maximal effect); conditions: recombinant CYP2D6, luciferin-ME EGE luminescence; series mostly up to 11.4 µM
Sequence of Cytochrome P450 2D6 (Homo sapiens) (P10635 whole entry, looked up): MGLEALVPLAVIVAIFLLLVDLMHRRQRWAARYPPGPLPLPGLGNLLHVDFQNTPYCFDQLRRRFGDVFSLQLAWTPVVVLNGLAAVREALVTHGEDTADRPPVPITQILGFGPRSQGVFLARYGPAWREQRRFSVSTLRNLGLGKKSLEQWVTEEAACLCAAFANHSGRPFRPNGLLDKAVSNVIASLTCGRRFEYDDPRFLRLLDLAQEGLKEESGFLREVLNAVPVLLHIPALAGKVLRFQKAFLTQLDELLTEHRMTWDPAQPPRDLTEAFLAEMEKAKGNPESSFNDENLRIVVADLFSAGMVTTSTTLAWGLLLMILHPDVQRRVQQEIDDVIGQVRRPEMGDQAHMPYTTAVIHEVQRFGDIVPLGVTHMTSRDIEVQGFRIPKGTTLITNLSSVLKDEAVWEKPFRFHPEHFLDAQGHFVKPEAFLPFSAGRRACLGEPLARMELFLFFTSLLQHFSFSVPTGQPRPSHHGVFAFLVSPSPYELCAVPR
Outline: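 Luminescent read-out of luciferin formed by 5 nM human CYP2D6 demethylating 30 uM Luciferin-ME EGE (Km level) over 60 min at room temperature after NADPH regeneration addition. Data normalized to full inhibition by 1.43 uM quinidine.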

[14] = target: ATP-dependent 6-phosphofructokinase (Trypanosoma brucei brucei) (UniProt O15648); assay: qHTS Assay to Find Inhibitors of T. brucei phosphofructokinase: hit validation (AID 492961; active means well fitted curve in the direction sought with a large enough effect; an effect the other way counts as inactive or inconclusive); conditions: T. brucei PFK, ADP-Glo luminescence; series mostly up to 51.4 µM
Outline: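 ADP-Glo luminescence read-out of ADP formed by 1.25 nM PFK from 0.1 mM ATP and 0.5 mM F6P (TEA pH 8.0, 45 min, RT). Compounds titrated; activity normalized to no-enzyme and full-enzyme controls.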

[15] = qHTS profiling for inhibitors of Plasmodium falciparum proliferation (AID 504749; active means well fitted curve in the direction sought with a large enough effect; an effect the other way counts as inactive or inconclusive;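 further: 0% = DMSO vehicle and full inhibition = artemisinin control; nearly all actives have a fitted effect of over 60% in size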); conditions: P. falciparum in erythrocytes, SYBR Green DNA, 72 h, at 28.7 µM (top of the series)
Outline: (§1)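 SYBR Green fluorescence of parasite DNA, read after lysis and overnight dark incubation, measured growth over 72 h in erythrocyte culture at 0.3% parasitemia and 2.5% hematocrit. Data normalised to DMSO and 0.29 uM artemisinin, with plate-drift correction.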

CP203 = assay: as above; conditions: P. falciparum in erythrocytes, SYBR Green DNA, 72 h; series mostly up to 28.7 µM
Outline: as §1

DFO2036 = assay: as above; conditions: P. falciparum in erythrocytes, SYBR Green DNA, 72 h; series mostly up to 28.7 µM
Outline: as §1

W2 = assay: as above; conditions: P. falciparum in erythrocytes, SYBR Green DNA, 72 h; series mostly up to 28.7 µM
Outline: as §1

[16] = target: Cytochrome P450 3A4 (Homo sapiens) (UniProt P08684); assay: qHTS Assay for Inhibitors and Substrates of Cytochrome P450 3A4 (AID 884; active means well fitted curve in the direction sought with a large enough effect; an effect the other way counts as inactive or inconclusive; further: nearly all actives have a fitted effect of over 50% in size; further: potency means the concentration at half of the fitted maximal effect); conditions: recombinant CYP3A4, Luciferin-PPXE luminescence; series mostly up to 57.1 µM
Outline: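 Luminescent readout of luciferin produced by CYP3A4 (20 nM) dealkylation of Luciferin-PPXE, 25 uM (its KM). NADPH-driven reaction ran 60 min at RT after 10 min compound preincubation; data scaled to 57 uM ketoconazole as 100% inhibition.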

Cn1c(=O)c2[nH]c(CCCc3ccc([N+](=O)[O-])cc3)nc2n(C)c1=O
inactive: Potency [1] > 11.4 µM | activity change, negative = inhibition [2] 1.15% | Potency [3] | activity change, negative = inhibition [4] -1.84% | Potency [5] > 46 µM | Potency [6] > 9.22 µM | Potency [7] | Potency [8] | Potency [9]

O=c1c2ccccc2sc2c(CO)ccc(NCCN3CCCCC3)c12
active: Potency [3] 1.58 µM
inactive: Potency [1] > 11.4 µM | activity change, negative = inhibition [2] -1.51% | activity change, negative = inhibition [4] 27.4% | Potency [5] > 46 µM | Potency [6] > 9.22 µM | Potency [7] | Potency [8] | Potency [9]

O=C(O)C[n+]1ccccc1
inactive: Potency [1] > 11.4 µM | activity change, negative = inhibition [2] -3.27% | Potency [3] | activity change, negative = inhibition [4] -24% | Potency [7] | Potency [8]

S=C(CSc1ccccc1)Nc1cccc2ccccc12
active: Potency [3] 1.26 µM | Potency [10] 0.794 µM
inactive: Potency [1] > 11.4 µM | activity change, negative = inhibition [2] 8.58% | activity change, negative = inhibition [4] -12.1% | Potency [5] > 46 µM | Potency [6] > 9.22 µM | Potency [7] | Potency [8] | Potency [9]

COc1cccc2c1C(=O)c1c(O)c3c(c(O)c1C2=O)C[C@](O)(C(=O)CO)C[C@@H]3O[C@H]1C[C@H](N)[C@@H](O)[C@H](C)O1
inactive: Potency [1] > 11.4 µM | activity change, negative = inhibition [2] 13.6% | Potency [3] | activity, negative = inhibition [11] 15.8% | Potency [5] > 46 µM | Potency [6] > 9.22 µM | Potency [7] | Potency [8] | Potency [12] | Potency [13] | Potency [10] | outcome [14] | activity, negative = inhibition ([15]; parasite line A) 6.65% | activity, negative = inhibition ([15]; parasite line B) 5.26% | Potency (CP203) | Potency (DFO2036) | Potency (W2)

CN(C)CCNCCN
inactive: Potency [1] > 11.4 µM | activity change, negative = inhibition [2] 9.73% | Potency [3] | activity change, negative = inhibition [4] 16.1% | Potency [5] > 46 µM | Potency [6] > 9.22 µM | Potency [7] | Potency [8] | Potency [12] | Potency [10]

c1ccc2c(CN3CCN(Cc4c[nH]c5ccccc45)CC3)c[nH]c2c1
inactive: Potency [1] > 11.4 µM | activity change, negative = inhibition [2] -5.4% | activity change, negative = inhibition [3] -18.1% [at 2.29 µM] | activity change, negative = inhibition [4] 5.24% | Potency [5] > 46 µM | Potency [6] > 9.22 µM | Potency [7] | Potency [8]
active: Potency [13] 2.51 µM

N=c1sc2ccccc2n1CCS (tested in a mixture with another compound)
inactive: activity change, negative = inhibition [2] 6.12% | activity, negative = inhibition [11] -20% | Potency [5] > 46 µM | Potency [6] > 9.22 µM | Potency [7] | Potency [8] | Potency [9]
active: Potency [1] 4.5 µM | Potency [3] 1 µM | Potency [13] 0.316 µM | Potency [10] 1.58 µM

C[C@@]12CCC(=O)C=C1CC[C@H]1[C@@H]2[C@@H](O)C[C@]2(C)[C@@H]1CC[C@@]2(O)C(=O)COC(=O)C1CCCC1
inactive: Potency [1] > 11.4 µM | activity change, negative = inhibition [2] -7.32% | Potency [3] | activity, negative = inhibition [11] -0.238% | Potency [7] | Potency [8] | Potency [9]
active: Potency [5] 0.0333 µM | Potency [6] 0.61 µM

Oc1ccc(Cc2cc(Cl)cc(Cl)c2O)cc1Cl
active: Potency [3] 1.58 µM | Potency [12] 0.199 µM
inactive: Potency [1] > 11.4 µM | activity change, negative = inhibition [2] -21.8% | activity, negative = inhibition [11] -9.97% | Potency [5] > 46 µM | Potency [6] > 9.22 µM | Potency [7] | Potency [8]

CN(C)C[C@H]1CCC2=C(C1=O)C(c1ccc(Cl)c(Cl)c1)C1=C(CC[C@H](CN(C)C)C1=O)O2
inactive: Potency [1] > 11.4 µM | activity change, negative = inhibition [2] 0.767% | activity change, negative = inhibition [3] -2% [at 2.29 µM] | activity, negative = inhibition [11] 13.6% | Potency [5] > 46 µM | Potency [6] > 9.22 µM | Potency [7] | Potency [8] | Potency [9]
active: Potency [16] 0.398 µM

O=C(O)C(=Cc1ccc(-c2ccccc2)cc1)C(=O)O
active: Potency [3] 0.794 µM
inactive: Potency [1] > 11.4 µM | activity change, negative = inhibition [2] -9.3% | activity, negative = inhibition [11] -12.1% | Potency [5] > 46 µM | Potency [6] > 9.22 µM | Potency [7] | Potency [8] | Potency [12] | activity change, negative = inhibition [16] -41.1% [at 11.4 µM] | Potency [13] | Potency [10]

Cc1ccc(N[C@H](c2ccccc2)c2ccc3cccnc3c2O)cc1
inactive: Potency [1] > 11.4 µM | activity change, negative = inhibition [2] -6.67% | activity change, negative = inhibition [3] -24.5% [at 2.29 µM] | activity, negative = inhibition [11] 3.71% | Potency [5] > 46 µM | Potency [6] > 9.22 µM | Potency [7] | Potency [8] | Potency [9]

c1ccc2sc(SCSc3nc4ccccc4s3)nc2c1
active: Potency [3] 3.98 µM | Potency [16] 3.16 µM | Potency [10] 1.26 µM
inactive: Potency [1] > 11.4 µM | activity change, negative = inhibition [2] -1.38% | activity, negative = inhibition [11] 2.46% | Potency [5] > 46 µM | Potency [6] > 9.22 µM | Potency [7] | Potency [8] | Potency [9]
